# In ChEMBL document CHEMBL3988442, “University of Dundee, Small-Polar-MMV Screening Library” (2021):
# Biological target: AMP-activated protein kinase, AMPK (Homo sapiens) (UniProt P54646+O43741+P54619+Q9UGJ0+Q9Y478+Q13131+Q9UGI9)
# Experiment: AMP-dependent Kinase enzyme assay. An in vitro enzyme assay that detects ADP turnover that is directly proportional to AMPK activity. This uses naive AMPK that is activated during the assay with MK-8722
# Assay type: functional
# Parameters: scale not given: direction of the effect not stated beside the values
# Conditions: 30 µM
row,SMILES,Percent Effect
1,COc1nccc(N2CC[C@@H](N3CCN(C)CC3)[C@H](O)C2)c1C#N,-9.72%
2,O=C(Cc1nc(-c2ccncc2)n[nH]1)NCCCN1CCOCC1,-0.0149%
3,COCCCN1CC2(CCN(C(=O)c3ncc(F)cc3F)CC2)CC1=O,-0.49%
4,O=C(CCn1cnnn1)N1CCCC(CO)(CCCc2ccccc2)C1 (stereo not given),0.115%
5,O=S(=O)(c1cc(F)ccc1N1CC(n2cccn2)C1)C(F)(F)F,26.5%
6,Cc1ncc(C(=O)NCCOc2ccccc2F)c(C)n1,-16.7%
7,CC(C)O[C@H]1CN(C(=O)CCN2CCCCO2)C[C@@H]1O,-7.14%
8,CCOc1ccccc1-n1c(C2CC2)n[nH]c1=O,2.2%
9,CCC1c2ccccc2CCN1CCNS(C)(=O)=O (stereo not given),-4.87%
10,CCN1CCCC(NC(=O)c2ccc(C)[nH]c2=O)C1 (stereo not given),-5.78%
11,COc1cc(Cl)cc(CN2CCCC(N3CCOCC3)C2)c1OC (stereo not given),4.12%
12,N#Cc1ccc(Cl)cc1NCC1CCOC1 (stereo not given),5.95%
13,Cc1nc(CC(C)C)cc(C(=O)N2C[C@@H](CN(C)C)[C@@H](CO)C2)n1,-4.49%
14,CCc1nc(CCNc2ncccn2)sc1C,-7.35%
15,Cc1cnn(C2CCCN(C(=O)c3cc[nH]n3)C2)c1 (stereo not given),-0.778%
16,C[C@@H]1CN(Cc2cc3ccccc3n2C)CC[C@]1(C)O,5.04%
17,CC(NC(=O)N1CCC1)c1ccc(S(N)(=O)=O)cc1 (stereo not given),7.72%
18,CN(C)CC(O)Cn1cc(NCc2ccc(Br)cc2)cn1 (stereo not given),-39.9%
19,CN(Cc1cccc(O)c1)Cc1cnn(C)c1,-1.1%
20,Cc1cc(C)c(C(=O)N2CCC3(CCCNC3)C2)cc1C (stereo not given),7.09%

row,SMILES,Percent Effect
1,O=C(NCc1ccc(-n2cncn2)nc1)c1cc[nH]n1,2.82%
2,CCSc1ncc(CN2CCN(c3ccc(C#N)cc3)C(=O)C2)cn1,2.89%
3,COc1ccccc1C(=O)N1CCN(C(=O)CCCc2cn[nH]c2)CC1,-2.48%
4,Cc1cc(O)n2nc(C3CCN(C(=O)c4ccccn4)CC3)cc2n1,6.67%
5,COCc1ccccc1C(=O)OCc1noc(C)n1,6.88%
6,O=C(O)c1ccn(-c2cccc(NC(=O)c3ccccc3Cl)c2)n1,0.768%
7,N#Cc1ccc(SCCC(=O)Nc2ccc(CC(N)=O)cc2)cc1,0.314%
8,CS(=O)(=O)CCN1CCSCC1c1ccc(Cl)cc1 (stereo not given),-2.02%
9,OC(CNCc1nnc2ccccn12)c1ccc2c(c1)OCO2 (stereo not given),9.33%
10,CCNC(=O)[C@@H]1C[C@@H](N)CN1C(=O)c1cc2ccccc2[nH]1,8.12%
11,CC(C)n1ccnc1C1CCN(c2nccc(C(F)(F)F)n2)CC1,15.9%
12,CCc1cc(NCCCNS(C)(=O)=O)nc(-c2ccccn2)n1,-7.82%
13,CN(CC(O)C(F)(F)F)C(=O)Nc1cccc(C(F)F)c1 (stereo not given),-0.316%
14,CC(C)Oc1cc(N2CCN(Cc3ccsc3)C(CCO)C2)nc(N)n1 (stereo not given),-13.7%
15,CC(C)c1nc2n(n1)CC(NCc1cc3ccccc3o1)CC2 (stereo not given),0.664%
16,O=S(=O)(NCC1(c2cccs2)CCOCC1)c1ccc2c(c1)OCCO2,-2.31%
17,COc1ccc(Br)cc1S(=O)(=O)N(C)Cc1ccc(N(C)C)cc1,-1.52%
18,Cc1cc(NC(=O)Cn2ccc(=O)c3ccccc32)[nH]n1,-3.42%
19,CCOCCC(=O)N(CCC#N)c1ccc(C)c(C)c1,-0.0952%
20,Cc1nccn1CCCN1CCCC(c2nccn2C)C1 (stereo not given),-14.7%
